This is one part of a sample in which hits are shown more often than they occur.
Pf Dd2 inh: qHTS Primary assay for Inhibitors of Plasmodium falciparum Dd2 growth in vitro. Potency, µM (top dose mostly 28.9 µM), without a hit: at the highest dose activity, negative = inhibition, usual class: inhibitors. AID 1347417, 2020. P. falciparum Dd2 growth, SYBR Green, 72 h. actives 4.3% (n = 120,000); active = well fitted inhibition curve with a large enough effect;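 note: plate controls were DMSO vehicle for no effect and reference drug for full effect; nearly all actives have a fitted effect of over 65% in size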
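Infected erythrocytes (Dd2, 0.3% parasitemia, 2.5% hematocrit final) are added to compound in RPMI-1640/Albumax II medium, grown 72 h at 37C in low oxygen, then lysed with saponin/Triton-X containing SYBR Green and read by fluorescence.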
The depositor's hits bear a star; i = inactive; [ ] = remark or other dose. Potency is the fitted concentration of half-maximal effect.

SMILES	Pf Dd2 inh
CC(=O)N1CCC2(COc3ncccc3[S+](=O)([O-])N2)C1 (stereo not drawn)	22.6%
CCC1Oc2ccc(NC(=O)c3ccc(F)cc3F)cc2CN(Cc2ccc3c(c2)OCO3)C1=O (stereo not drawn)	i
COc1cc(F)ccc1-c1cc(-c2ccc(=O)[nH]c2)c2cncn2c1	i
CC1CCC2(CC1)NC(=O)N(CC(=O)Nc1ccc3c(c1)OCO3)C2=O (stereo not drawn)	i
COc1cccc(CN[C@@H]2CCC[C@@H](C(=O)N(C)Cc3cccnc3)CC(=O)N(C)C2)c1	-16.9%
Cc1cccc(NC(=O)C(=O)NCC(c2cccnc2)N2CCN(Cc3ccccc3)CC2)c1 (stereo not drawn)	7.94µM*
CCOc1ccc(Cn2c(CNS(=O)(=O)c3c(C)cc(C)cc3C)nc3cccnc32)cc1	i
COc1cc(C2CC(=O)N(Cc3ccc(F)cc3)c3ccccc3S2)cc(OC)c1OC (stereo not drawn)	1.12µM*
CCn1c(CN2CCOCC2)nc2cc(NC(=O)c3cc(OC)c(OC)c(OC)c3)ccc21	-16.3%
C[C@H](O)c1onc(-c2ccccc2)c1C(=O)N1CCN(C)CC1	-12.6%[44.1 µM]
O=C1NC(=NC2CCCCC2)C2(CCN(Cc3cccnc3)CC2)N1c1cc(F)cc(F)c1	43.4%
Cc1ccc(-c2nc(CNC(=O)[C@@H]3C[C@@H](O)CN3)[nH]c2-c2ccccn2)cc1	-15.2%
O=C1COCC2(CN1Cc1cccc(OC(F)(F)F)c1)CN(c1ccccc1F)C2	2.51µM*
Cc1ncsc1-c1nc(CC2CCN(C)CC2)nn1Cc1ccccc1	-18.7%
CCOC(=O)c1cc(-c2ccccc2)n(CCCC(=O)Nc2cccc(C)c2)c1C	i
O=C(CCC[C@@H]1[C@H]2CCCN3CCC[C@@H](CN1C(=O)c1cccnc1)[C@@H]23)NC1CCCCC1	-6.5%
COCCNc1cc(-c2cc(C(F)(F)F)ccn2)c2cc[nH]c2n1	10µM*
COc1ccc(NC(=O)Cn2ccn3nc(-c4ccccc4)c(CO)c3c2=O)cc1	15.8%
COCCCNC(=O)[C@@H]1Cc2cn(Cc3cc(C)on3)c3cccc(c23)[C@H](CC(C)C)N1	i
COc1cccc(C(=O)N2CCC3(CC2)N(C)C(=O)CS3(=O)=O)c1	-1.1%
COCC1CN(C2CCC2)CC12CCN(C(=O)c1ccccn1)CC2 (stereo not drawn)	11.5%
Cc1cccc(C(=O)N2C(C(=O)NCC3CCCO3)COC23CCN(C(=O)C(C)(C)C)CC3)c1 (stereo not drawn)	4.8%
NC(=O)[C@@H](Cc1c[nH]c2ccccc12)NC(=O)[C@@]1(O)C[C@@H](O)[C@H](O)[C@@H](NC(=O)NC2CCCCC2)C1	5.2%
COC[C@H]1C[C@@H](NC(C)=O)[C@H](O)[C@@H]1O	22.7%[76.6 µM]
O=C(N[C@H](c1ccccn1)C1CC(O)C1)c1cccc(Cn2cccn2)c1 (stereo partly drawn)	-8.8%
SMILES	Pf Dd2 inh
CC(C)CNC(=O)C1(CCO)CC12CCOCC2 (stereo not drawn)	-6.1%
COc1ccc(-c2ccccc2NC(=O)C2CCCN2S(C)(=O)=O)cc1 (stereo not drawn)	-6.1%
CC[C@H]1CN(S(=O)(=O)c2c(C)noc2C)CC[C@H]1CC(=O)Nc1ccccc1	0.4%[44.1 µM]
COc1cc2c(=O)c(C(=O)c3ccc(C)c(C)c3)cn(Cc3ccc(F)cc3)c2cc1OC	4.47µM*
CS(=O)(=O)N1CCCN(S(=O)(=O)c2ccccc2)CCC(=O)NCC1	-18.9%
COc1ccc(C(C(=O)O)N2CCN(c3ccc(F)cc3)CC2)c(OC)n1 (stereo not drawn)	8.2%
COc1ccccc1Cn1cc(C(=O)c2ccc(Cl)cc2)c(=O)c2ccccc21	i
COc1ccc(C2Cn3nnc(C(=O)N4CCC(C(=O)NC5CCCCC5)CC4)c3CO2)cc1 (stereo not drawn)	25.5%
CSc1cccc(NC(=O)CN2C(=O)NC3(CCS(=O)(=O)CC3)C2=O)c1	20.6%
Cc1cc(C)c2[nH]c(C(=O)NCc3ccc(C(=O)N(C)C)o3)c(C)c2c1	-22.8%
O=C1CO[C@H]2CN(Cc3c[nH]c4ccccc34)C[C@H]2N1Cc1ccc(F)cc1	5.01µM*
COc1ccc(CCNC(=O)c2c(C)noc2-c2cccs2)cc1	i
Cc1ccc(Cn2cc(S(=O)(=O)c3cccc(C)c3)c(=O)c3cc(F)c(N4CCOCC4)cc32)cc1	10µM*
O=C1COCCN1c1cc(-c2ccccc2Oc2ccccc2)cn2cncc12	i
CN(C)C(=O)c1ccc(-c2ncc3c(n2)OCCN(CC2CC2)C3=O)cc1	i
COc1ccc(Cl)cc1NC(=O)CCC1CCCN(Cc2ccc(C)s2)C1 (stereo not drawn)	12.6µM*
COc1cccc(-c2noc(N3CCCC3)n2)c1OC	-5.3%
O=C(Cc1c[nH]c2ccccc12)NC1CCCc2c1[nH]c1ccc(F)cc21 (stereo not drawn)	12.6µM*
CN(C)CCNC(=O)c1nc(-c2ccccc2)cc2[nH]ccc12	i
CC(C)C[C@@H]1N[C@H](C(=O)N2CCOCC2)Cc2cn(CC3CC3)c3cccc1c23	-21.2%[44.1 µM]
COc1cccc(CN2C[C@@H](COCC3CC3)[C@H](c3ccncc3)C2)n1	11.2µM*
Cn1ccc(C(=O)N2CC(CNC(=O)Cc3ccccc3)C3(C2)CN(c2ccccc2)C3)n1 (stereo not drawn)	-17.9%
COc1ccc(C(=O)N[C@@H]2CCC[C@@H]2C(=O)NCc2cccnc2)cc1	11.8%
CN(CCO)C[C@@H]1CN(C(=O)c2ccc3c(c2)CCC3)C[C@@H]1CO	-9.7%
Cc1cc(C)cc(Nc2nc(C)cc(=O)n2CC(=O)NC(C)CCc2ccccc2)c1 (stereo not drawn)	i
SMILES	Pf Dd2 inh
CCN(CC)CCNCc1ccc(-c2ccccc2)o1	3.16µM*
O=C1c2[nH]nc(-c3ccccc3O)c2C(c2cccc(OCc3ccccc3)c2)N1CCO (stereo not drawn)	139.5%[5.79 µM]
Cc1ccc(C(=O)N2CCC3(Cc4ccccc4NC3=O)C2)cc1 (stereo not drawn)	i
COc1cccc(CC(=O)Nc2ccc3c(c2)CN(CCc2ccccc2)C(=O)C(C)O3)c1 (stereo not drawn)	i
CCOc1ccc(NC(=O)Cn2c(N3CCN(c4ccccc4)CC3)nc(C)cc2=O)cc1	i
Cc1cccc(CN2CCN(Cc3nc(-c4cccs4)oc3C)CC2CCO)n1 (stereo not drawn)	11.2µM*
O=C(NCCc1cccs1)C1CN(S(=O)(=O)C2CC2)CC12CCCCC2 (stereo not drawn)	-14.7%
COCCNC(=O)c1cc2c(Cl)nc3ccc(C)cc3c2s1	-9.7%
COC1CCC12CCN(C(=O)c1ccnn1C)CC2 (stereo not drawn)	19.6%
CC(=O)NC1(C)CCN(Cc2cccc(-c3ccc(N4CCOCC4)cc3)c2)C1 (stereo not drawn)	-3.4%[44.1 µM]
CCc1nc2c(c(-c3ccc(O)cc3)n1)CCN(C(=O)c1ccc(OC)cc1)CC2	i
COCCN1C(=O)[C@@H]2C[C@@H](CN2C(=O)C2CCOCC2)Oc2ccccc21	26.5%[44.1 µM]
Cn1c(CN2CCOCC2)nnc1C1CCCN(S(=O)(=O)C2CC2)C1 (stereo not drawn)	-12.7%
Cc1cc(OCCN2CCOCC2)c(C)c2c1CC[C@@H]([C@H](C)C(=O)NCc1cccnc1)C2	i
O=C(NC1CCCCC1)N1CCC(OC2CCN(Cc3ccccc3)CC2)CC1	213.0%
Cc1cccc(C)c1NC(=O)CSc1ncc2c(n1)-c1ccc(Cl)cc1N(Cc1ccccc1)S2(=O)=O	11.2µM*

Source: PubChem
